# In PubChem BioAssay (Tox21):
# Values joined by “and” are separate entries in the source; they are usually repeats but may differ in a detail not shown here. Equal values may be shown once. Records with an inconclusive call do not appear. Entries that show only a call come without a potency. More than one record can exist for a structure, and the calls need not agree. Active and inactive are the calls of the source. Calls follow the shape of the dose curve; as a rule, active = well fitted activation curve with a large enough effect in the repeat runs; inconclusive = weak or mixed curves; inactive = no such curve, though single readings can be large or run the other way.
# Biological target: Nuclear receptor subfamily 1 group I member 3 (Homo sapiens) (UniProt Q14994)
# Sequence (Q14994 whole entry, looked up): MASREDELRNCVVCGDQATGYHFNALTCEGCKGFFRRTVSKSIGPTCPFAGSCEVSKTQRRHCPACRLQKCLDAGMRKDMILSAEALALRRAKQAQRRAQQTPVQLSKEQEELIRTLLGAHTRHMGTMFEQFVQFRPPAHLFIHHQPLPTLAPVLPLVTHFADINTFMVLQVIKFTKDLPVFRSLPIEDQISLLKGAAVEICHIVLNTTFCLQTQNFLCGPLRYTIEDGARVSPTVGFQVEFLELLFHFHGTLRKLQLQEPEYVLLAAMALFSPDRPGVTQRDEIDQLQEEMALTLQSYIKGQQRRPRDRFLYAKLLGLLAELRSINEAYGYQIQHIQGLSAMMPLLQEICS
# Test: qHTS assay to identify small molecule agonists of the constitutive androstane receptor (CAR) signaling pathway (AID 1224839); also: nearly all actives have a fitted effect of over 15% in size;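 as to activation: HepG2 cells stably carrying human CAR and a CYP2B6 luciferase reporter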
# Conditions: HepG2 hCAR CYP2B6-luciferase, agonist mode, 24 h; series mostly up to 92.4 µM
# Description: National Center for Advancing Translational Sciences [NCATS] NIH Chemical Genomics Center [NCGC] U.S. Environmental Protection Agency [EPA] National Institutes of Environmental Health Sciences [NIEHS] National Toxicology Program [NTP] Assay overview: The constitutive androstane receptor (CAR) is a nuclear receptor which regulates multiple drug metabolizing enzymes (DMEs) and transporters. Activating CAR will generally increase the transcription and subsequent translation of CYP2B6 and CYP3A4. These two DMEs represent about 50% of the drug metabolizing potential in the body. […] Recently, there have also been studies performed indicating CARs role in energy metabolism and cancer therapy. Therefore, inducing CARs activity could have a potential effect on diabetes and cancer. Identifying environmental toxins and compounds which modulate CAR, through the use of the Tox21 10K compound collection, will be an important step in determining the toxicity and potential therapeutic effects these factors will have on the human body.
# Assay Protocol Summary: A double-stable (hCAR and CYP2B6-2.2kb) transfected cell line, derived from human hepatoma (HepG2) cells, was utilized for the duration of the quantitative high-throughput screens. The HepG2-CYP2B6-hCAR cells suspended in DMEM culture medium supplemented with 10% FBS, 5 ug/mL blasticidin, 0.5 mg/mL geneticin, 100 U/mL penicillin and 100 ug/mL streptomycin were dispensed at 2500 cells/4 uL/well in 1536-well white solid bottom plates using a Multidrop Combi. After the assay plates were incubated at 37 C/5% CO2 for 4 hrs, 23 nL of compounds at 15 concentrations (from 5-48 columns) or positive control (from 1 to 4 columns) were transferred to the assay plates using a Pintool station. One uL of PK11195, was added using a Flying Reagent Dispenser to generate a final concentration of 0.75 uM PK11195 inside each well. After a 24 hr incubation period at 37 C/5% CO2, four uL of ONE-Glo reagent was added into the assay plates using a Flying Reagent Dispenser. After a 30 min incubation period at room temperature, the luminescence intensity in the assay plates was measured using a ViewLux plate reader.
# Potency is read from the fitted curve at half-maximal effect.
Compound,Potency,activation
CN(C)c1ccc2nc3ccc(=[N+](C)C)cc-3sc2c1,1.54 µM (active) and 750 nM (active),
CCc1ccc(C(c2ccc(CC)cc2)C(Cl)Cl)cc1,22 µM (active),
OCCN1CCNCC1,inactive,
CCN(CC)C(=O)Nc1ccc(OCC(O)CNC(C)(C)C)c(C(C)=O)c1 (stereo not given),inactive,
CCC(CO)(CO)COCC(CC)(CO)CO,inactive,
CCn1c2ccccc2c2cc(N)ccc21,10.8 µM (active) and 15.4 µM (active) and 30.6 µM (active),
O=Nc1ccc(Nc2ccccc2)cc1,17.2 µM (active),
CCOc1ccc2c(c1)C(C)=CC(C)(C)N2,27.2 µM (active) and 27.3 µM (active),
CNC1(C)C2CCC(C2)C1(C)C (stereo not given),inactive,
CC(C)(C)c1ccccc1,inactive,
CCC(C)(Oc1ccc(C2(c3ccc(OC(C)(CC)C(=O)O)cc3)CCCCC2)cc1)C(=O)O (stereo not given),inactive,
Cc1c(O)cccc1C(=O)N[C@@H](CSc1ccccc1)[C@H](O)CN1C[C@H]2CCCC[C@H]2C[C@H]1C(=O)NC(C)(C)C,inactive,
CC1COC(=O)O1 (stereo not given),inactive,
C=CC(=O)OCCCCCCCC,inactive,
CC(C)CCCCCCc1ccc(O)cc1,inactive and 17.2 µM (active),
CCc1cc(C(C)(C)C)c(O)c(C(C)(C)C)c1,inactive and 12.2 µM (active),
CC1=CC(=O)c2ccccc2C1=O,inactive,
Cc1ccc(S(=O)(=O)Oc2ccc(N=Nc3ccc(-c4ccc(N=Nc5c(O)ccc6cc(S(=O)(=O)O)cc(S(=O)(=O)O)c56)c(C)c4)cc3C)cc2)cc1,inactive,
CC[C@H]1CN2CCc3cc(OC)c(OC)cc3[C@@H]2C[C@@H]1C[C@H]1NCCc2cc(OC)c(OC)cc21,inactive,
NC(Cc1ccc(Cl)cc1)C(=O)O (stereo not given),,0.949% [at 0.349 µM] (inactive)

Compound,Potency,activation
O=C(OCc1ccccc1)c1ccc(O)cc1,inactive,
CCOc1ccccc1C(N)=O,inactive,
O=C(O)c1cc(Cl)cc(Cl)c1,inactive,
C=CS(=O)(=O)O,inactive,
c1ccc2cc3c(ccc4ccccc43)cc2c1,30.7 µM (active) and 27.3 µM (active),
CCCCCCCCCCCCCCCCCl,,-1.81% [at 19 µM] (inactive)
O=C(Nc1ccccc1SSc1ccccc1NC(=O)c1ccccc1)c1ccccc1,inactive,
Cc1cc(C2(c3cc(C)c(O)cc3C)OS(=O)(=O)c3ccccc32)c(C)cc1O,inactive,
Nc1ccc2cc3ccccc3cc2c1,27.8 µM (active) and 48.6 µM (active),
COc1cc(C(=S)N2CCOCC2)ccc1O,inactive,
C[N+]1([O-])CCOCC1,inactive,
CC(=O)CC(=O)Nc1ccc2[nH]c(=O)[nH]c2c1,inactive,
Cc1cc(Cc2cc(C)cc(C(C)(C)C)c2O)c(O)c(C(C)(C)C)c1,inactive,
O=C(Cl)c1cccc(C(=O)Cl)c1,inactive,
CC(C)(C)NCC(O)COc1ccccc1OCC1CCCO1 (stereo not given),inactive,
Cc1scc2c1N(C(=O)CN1CCN(C)CC1)c1ccccc1NC2=O,inactive,
Cc1occc(=O)c1OC(=O)C(C)C,inactive,
COc1ccc(CCN2CCC(Nc3nc4ccccc4n3Cc3ccc(F)cc3)CC2)cc1,inactive,
CC(C)CCOC(=O)c1ccc(N(C)C)cc1,13.3 µM (active),
Oc1c(Cl)cc(Cl)c(Cl)c1Cc1c(O)c(Cl)cc(Cl)c1Cl,inactive,
